“And” between values parts separate entries of the source, which are not always exact repeats. Equal values may be shown once. Screen size: about 5,500 compounds; about 2,000 (36%) were called active. Not shown: some 18% with an inconclusive outcome. Rule as the data show it: active = normalized growth mostly below about 0.91 (no sharp cut-off); inconclusive = no clear call, values can overlap the other calls; inactive = mostly above about 0.92. The list shows a part of the results.
Assay: chemical genetic growth profiling, strain panel (AID 1159580);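 also: tested at 20 µM; growth read once vehicle control cultures reached saturation at 30 °C; 1 = growth at the plate median or of vehicle wells; lower values mean less growth of the strain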
Conditions: S. cerevisiae deletion strains, growth OD

Measured: normalized growth

COc1c(OC)c2occc2c2oc(=O)ccc12
inactive: locus YAL021C, strain ccr4, stronger effect = lower value 0.988 | locus YAL026C, strain drs2, stronger effect = lower value 0.987 | locus YAL030W, strain snc1, stronger effect = lower value 0.99 | locus YBL061C, strain skt5, stronger effect = lower value 0.979 | locus YBR009C, strain hhf1, stronger effect = lower value 0.958 | locus YBR021W, strain FUR4, stronger effect = lower value 1.01 | locus YBR023C, strain chs3, stronger effect = lower value 0.976 | locus YBR171W, strain sec66, stronger effect = lower value 0.973 | locus YBR229C, strain ROT2, stronger effect = lower value 0.967 | locus YBR231C, strain swc5, stronger effect = lower value 0.96 | locus YBR279W, strain paf1, stronger effect = lower value 0.973 | locus YCL011C, strain gbp2, stronger effect = lower value 0.979 | locus YCL016C, strain dcc1, stronger effect = lower value 0.98 | locus YCL029C, strain bik1, stronger effect = lower value 0.983 | locus YCL061C, strain MRC1, stronger effect = lower value 0.978 | locus YCL069W, strain vba3, stronger effect = lower value 0.989 | locus YCR088W, strain abp1, stronger effect = lower value 0.987 | locus YDL005C, strain med2, stronger effect = lower value 0.998 | locus YDL035C, strain GPR1, stronger effect = lower value 0.924 | locus YDL040C, strain nat1, stronger effect = lower value 0.981 | locus YDL074C, strain BRE1, stronger effect = lower value 0.86 | locus YDL101C, strain DUN1, stronger effect = lower value 0.949 | locus YDL134C, strain PPH21, stronger effect = lower value 0.948 | locus YDL185W, strain tfp1, stronger effect = lower value 0.945 | locus YDR001C, strain nth1, stronger effect = lower value 0.973 | locus YDR069C, strain doa4, stronger effect = lower value 1 | locus YDR101C, strain arx1, stronger effect = lower value 0.927 | locus YDR137W, strain rgp1, stronger effect = lower value 0.952 | locus YDR159W, strain sac3, stronger effect = lower value 1.01 | locus YDR297W, strain sur2, stronger effect = lower value 0.974 | locus YDR318W, strain mcm21, stronger effect = lower value 0.95 | locus YDR334W, strain swr1, stronger effect = lower value 0.967 | locus YDR335W, strain msn5, stronger effect = lower value 0.978 | locus YDR388W, stronger effect = lower value 0.959 | locus YDR392W, strain spt3, stronger effect = lower value 0.765 | locus YEL003W, strain gim4, stronger effect = lower value 0.982 | locus YEL037C, strain rad23, stronger effect = lower value 0.981 | locus YEL061C, strain CIN8 (second series), stronger effect = lower value 0.984 | locus YEL061C, strain CIN8, stronger effect = lower value 0.963 | locus YER015W, strain faa2, stronger effect = lower value 0.972 | locus YER016W, strain bim1, stronger effect = lower value 0.984 | locus YER110C, stronger effect = lower value 0.949 | locus YER111C, strain swi4, stronger effect = lower value 0.992 | locus YER155C, strain BEM2, stronger effect = lower value 0.962 | locus YER167W, strain BCK2, stronger effect = lower value 0.97 | locus YFR010W, strain ubp6, stronger effect = lower value 0.98 | locus YGL078C, strain dbp3, stronger effect = lower value 0.979 | locus YGL086W, strain mad1, stronger effect = lower value 0.937 | locus YGL167C, strain pmr1, stronger effect = lower value 0.975 | locus YGL173C, strain kem1, stronger effect = lower value 0.986 | locus YGL227W, strain vid30, stronger effect = lower value 0.994 | locus YGL240W, strain doc1, stronger effect = lower value 0.931 | locus YGL248W, strain PDE1, stronger effect = lower value 0.95 | locus YGL253W, strain hxk2, stronger effect = lower value 0.956 | locus YGR078C, strain PAC10, stronger effect = lower value 0.882 | locus YGR252W, strain gcn5, stronger effect = lower value 0.802 | locus YHR013C, strain ard1, stronger effect = lower value 1.01 | locus YHR027C, strain rpn1, stronger effect = lower value 0.984 | locus YHR030C, strain SLT2, stronger effect = lower value 0.945 and 0.955 | locus YHR079C, strain IRE1 (second series), stronger effect = lower value 0.977 | locus YHR079C, strain IRE1, stronger effect = lower value 0.944 | locus YHR094C, strain hxt1, stronger effect = lower value 0.985 | locus YHR129C, strain ARP1, stronger effect = lower value 0.959 | locus YHR142W, strain chs7, stronger effect = lower value 0.904 | locus YHR200W, strain rpn10, stronger effect = lower value 0.923 | locus YIL066C, strain RNR3, stronger effect = lower value 0.88 | locus YIL073C, strain SPO22, stronger effect = lower value 0.955 | locus YIL125W, strain kgd1, stronger effect = lower value 0.979 | locus YIR030C, strain dcg1, stronger effect = lower value 0.962 | locus YJL092W, strain hpr5, stronger effect = lower value 0.972 | locus YJL095W, strain BCK1 (second series), stronger effect = lower value 0.974 | locus YJL115W, strain asf1, stronger effect = lower value 0.984 | locus YJL129C, strain trk1, stronger effect = lower value 0.993 | locus YJL134W, strain LCB3, stronger effect = lower value 0.967 | locus YJL154C, strain vps35, stronger effect = lower value 0.987 | locus YJL164C, strain tpk1, stronger effect = lower value 0.966 | locus YJL166W, strain qcr8, stronger effect = lower value 0.945 | locus YJL168C, strain set2, stronger effect = lower value 0.977 | locus YJL187C, strain SWE1 (second series), stronger effect = lower value 0.947 | locus YJL187C, strain SWE1, stronger effect = lower value 0.973 | locus YJR043C, strain POL32, stronger effect = lower value 0.887
0.785 (active) and 0.957 (inactive): locus YJL095W, strain BCK1, stronger effect = lower value
active: locus YDL192W, strain arf1, stronger effect = lower value 0.866 | locus YDR162C, strain NBP2, stronger effect = lower value 0.822 | locus YDR195W, strain ref2 1.14 [resistant] | locus YDR502C, strain sam2, stronger effect = lower value 0.918 | locus YER155C, strain BEM2 (second series), stronger effect = lower value 0.832 | locus YGR135W, strain pre9, stronger effect = lower value 0.881
